D2 ag-1: agonists of human D2 dopamine receptor; HEK293 T-REx D2 cells, calcium flux agonist mode; activation, % at 2 µM; 0.53% of 340,000 active; AID 485358;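 active = activation over 3 SD above normal in the single-dose calcium agonist read, cut at about 30% in these data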; note: 0% is about no effect
Target sequence (P14416 whole entry, looked up): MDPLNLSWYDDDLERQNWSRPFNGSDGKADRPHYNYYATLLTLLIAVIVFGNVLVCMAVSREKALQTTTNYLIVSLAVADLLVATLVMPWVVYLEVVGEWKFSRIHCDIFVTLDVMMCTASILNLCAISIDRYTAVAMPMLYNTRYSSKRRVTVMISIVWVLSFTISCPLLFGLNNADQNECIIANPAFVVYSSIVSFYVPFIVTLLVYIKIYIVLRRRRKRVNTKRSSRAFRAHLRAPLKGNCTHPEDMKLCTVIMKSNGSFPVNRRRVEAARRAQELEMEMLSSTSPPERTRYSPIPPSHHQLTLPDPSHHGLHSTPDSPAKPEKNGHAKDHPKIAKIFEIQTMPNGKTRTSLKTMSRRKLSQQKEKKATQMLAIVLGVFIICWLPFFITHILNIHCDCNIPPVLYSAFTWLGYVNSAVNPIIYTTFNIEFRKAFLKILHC
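In this primary screen, compounds producing a positive calcium signal within 180 s of addition to tetracycline-induced, force-coupled HEK293 Trex D2 cells are flagged; cells are dye-loaded with a no-wash calcium kit beforehand.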
D2 PAM-1: D2 dopamine receptor (human) potentiation; potentiation, % at 10 µM; 0.34% of 340,000 active; HEK293 T-REx D2, calcium flux, EC20 dopamine potentiation; P14416;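 active = potentiation over 3 SD above the plate norm, cut at about 30% in these data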; note: 0% is about no effect
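Tetracycline-induced HEK293 T-REx cells force-coupled to calcium signalling expressed D2; compounds were pin-added after a 10 s baseline, read kinetically 180 s, then an EC20 dopamine challenge followed with a further 180 s calcium read.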
D2 PAM-2: positive allosteric modulators of human D2 dopamine receptor. AID 624464. potentiation, % (test concentration not listed). DiscoveRx D2 beta-arrestin cells, luminescence, 90 min; 100% = 57 uM dopamine signal. 0.23% of 360,000 active; in the data active = potentiation above about 50%; inconclusive = mostly about 30% to 49%
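D2 cells co-treated with compound plus 50 nM dopamine (EC20) for 90 min at 37 deg C to detect potentiation. Beta-arrestin recruitment was read as enzyme-fragment luminescence after 1 h at ambient temperature. Full response was set by 57 uM dopamine.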
D2 antag: antagonists of human D2 dopamine receptor; HEK293 TREx D2 cells, calcium flux, dopamine EC80; inhibition, % at 10 µM; 2% of 340,000 active; in the data active = inhibition above about 30%; inactive = below that, where a call was filed; note: 0% is about no effect
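Read-out: kinetic calcium fluorescence (1 cycle/s) in inducible HEK293 T-REx D2 cells after an EC80 dopamine addition that followed 180 s compound preincubation. Loss of the dopamine response indicates antagonism.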
D2 ag-2: agonists of human D2 dopamine receptor (beta-arrestin) | P14416 | 0.084% of 360,000 active | activation, % (no concentration beside the values) | DiscoveRx PathHunter D2 beta-arrestin, luminescence, 90 min; 100% = 57 uM dopamine signal; in the data active = activation above about 40%; inconclusive = between about 15% and that limit
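DiscoveRx PathHunter D2 beta-arrestin cells (2,100/well) attached overnight, then compound-stimulated 90 min at 37 C in HBSS/10 mM HEPES/0.1% Tween-20 buffer; beta-galactosidase complementation read by luminescence after 1 h at ambient temperature. Dopamine 57 uM final (EC100) as control.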
* marks the source's active call; other numbers are inactive results. Sampled rows, rich in hits. Any-hit rate of the full collection: about 2.4%.

Screening Cc1cc(C(=O)CSc2nnc(-c3ccccc3)o2)c(C)n1CC1COc2ccccc2O1 (stereo not given) returned D2 ag-1 1, D2 PAM-1 15, D2 PAM-2 9, D2 antag -17 and D2 ag-2 1.
Nc1ccc2c3c(cccc13)C(=O)N(c1ccccc1)C2=O was read as D2 ag-1 -2, D2 PAM-1 6, D2 PAM-2 5, D2 antag -18 and D2 ag-2 3.
CCNC(=O)COC(=O)CCC(=O)c1cccs1 was read as D2 ag-1 -2, D2 PAM-1 -6, D2 PAM-2 -4, D2 antag 51* and D2 ag-2 1.
Screening O=C(/C=C/Nc1ccc(F)cc1)c1ccc(Oc2ncccn2)cc1 returned D2 ag-1 0, D2 PAM-1 2, D2 PAM-2 -8, D2 antag 34* and D2 ag-2 -3.
For CC1(C)Oc2ccc(C(=O)NC3CCCC3)cc2N(CC(=O)NC2CCCCC2)C1=O the results were D2 ag-1 1, D2 PAM-1 -21, D2 PAM-2 -19, D2 antag 52* and D2 ag-2 -3.
`O=C1C2CCCN2C(=O)N1CCCCN1CCN(c2ccc(F)cc2)CC1` (stereo not given) gave D2 ag-1 12, D2 PAM-1 -20, D2 PAM-2 -23, D2 antag 40* and D2 ag-2 0.
O=C(O)CCc1ccc(-c2ccc(Cl)cc2)n1CC(=O)Nc1ccccc1 was read as D2 ag-1 -2, D2 PAM-1 36*, D2 PAM-2 -5, D2 antag -9 and D2 ag-2 -1.
For Cc1ccc(C)c(N2N=C(C(=O)Nc3ccc(N4CCOCC4)cc3)CCC2=O)c1 the results were D2 ag-1 0, D2 PAM-1 0, D2 PAM-2 -11, D2 antag 35* and D2 ag-2 -3.
CC(NC(=O)Cn1c(=O)oc2cc(S(=O)(=O)NCc3ccccc3)ccc21)c1ccccc1 (stereo not given) was read as D2 ag-1 -1 and D2 PAM-1 1.
`CN(CC(=O)Nc1ccc(S(=O)(=O)N2CCCC2)cc1)CC(=O)Nc1ccc(F)c(F)c1F` gave D2 ag-1 2, D2 PAM-1 6, D2 PAM-2 0, D2 antag 12 and D2 ag-2 1.
`COc1cc(/C=C/CN2CCC(Oc3ccc(C(=O)N4CCCC4)cc3)CC2)ccc1O` gave D2 ag-1 0, D2 PAM-1 -10, D2 PAM-2 -22, D2 antag 3 and D2 ag-2 -2.
`Cc1cccc(S(=O)(=O)c2c(N)n(Cc3ccco3)c3nc4ccccc4nc23)c1` gave D2 ag-1 3, D2 PAM-1 45*, D2 PAM-2 -9, D2 antag 4 and D2 ag-2 -3.
Screening COc1ccc(NC(=O)Cn2c(=O)oc3cc(S(=O)(=O)NC4CCCC4)ccc32)cc1OC returned D2 ag-1 0 and D2 PAM-1 -11.
For CCN(CC)S(=O)(=O)c1cc(NC(=O)C(C)N2CCN(Cc3ccc4c(c3)OCO4)CC2)ccc1C (stereo not given) the results were D2 ag-1 -1, D2 PAM-1 -26, D2 PAM-2 -53, D2 antag 84* and D2 ag-2 -5.
O=C1CSc2ccc(S(=O)(=O)NCc3ccc(F)cc3)cc2N1 was read as D2 ag-1 1, D2 PAM-1 -3, D2 PAM-2 3, D2 antag 4 and D2 ag-2 0.
For Cc1ccccc1C(=O)NNC(=S)NC(=O)c1ccccc1 the results were D2 ag-1 51*, D2 PAM-1 -9, D2 PAM-2 -24, D2 antag 17 and D2 ag-2 1.
`CCOC(=O)c1ccc2[nH]c3c(c2c1)CN(C)CC3` gave D2 ag-1 0, D2 PAM-1 1, D2 PAM-2 -10, D2 antag 16 and D2 ag-2 -4.
`CC(C(=O)N1CCN(Cc2ccccc2)CC1)n1ncn2cccc2c1=O` (stereo not given) gave D2 ag-1 10, D2 PAM-1 -16, D2 PAM-2 -3, D2 antag 49* and D2 ag-2 -2.
For CC1CCN(CCCOc2ccc(Br)cc2Cl)CC1 the results were D2 ag-1 2, D2 PAM-1 -34, D2 PAM-2 -3, D2 antag 47* and D2 ag-2 0.
CN1CCN(C(=O)c2ccc3c(c2)N(Cc2ccc(Cl)cc2)C(=O)c2ccccc2S3(=O)=O)CC1 was read as D2 ag-1 2 and D2 PAM-1 -20.
`CNC(=O)CSc1nnc(COc2ccc([N+](=O)[O-])cc2)n1C` gave D2 ag-1 -1, D2 PAM-2 1, D2 antag 76* and D2 ag-2 -2.
Cc1ccccc1NC(=O)C1(C)Cc2ccccc2C(=O)O1 (stereo not given) was read as D2 ag-1 2, D2 PAM-1 33*, D2 PAM-2 -6, D2 antag -10 and D2 ag-2 -2.
`Cc1sc2ncnc(NCC(c3ccco3)N3CCCC3)c2c1C` (stereo not given) gave D2 ag-1 -2, D2 PAM-1 -8, D2 PAM-2 -26, D2 antag 32* and D2 ag-2 -4.
Cc1nn(CCCC(=O)NCc2ccccc2)c(=O)c2cc3sccc3n12 was read as D2 ag-1 -1 and D2 PAM-1 -4.
For Cc1cccc(N(CC(=O)NCc2ccco2)C(=O)CCC(=O)Nc2ccccn2)c1C the results were D2 ag-1 0, D2 PAM-1 -5, D2 PAM-2 -7, D2 antag -2 and D2 ag-2 -2.
COc1ccc(CC(C)N2CCN(c3cccc(C(F)(F)F)c3)CC2)cc1OC (stereo not given) was read as D2 ag-1 1, D2 PAM-1 -16, D2 PAM-2 -19, D2 antag 74* and D2 ag-2 6.
`COc1ccc(O)c(/C=N/NC(=O)CCC(=O)Nc2cccc(C)c2)c1` gave D2 ag-1 0, D2 PAM-1 -6, D2 PAM-2 -7, D2 antag -5 and D2 ag-2 -3.
For COc1ccc(NC(=O)CN(C)CC(=O)Nc2sc3c(c2C#N)CCC3)cc1 the results were D2 ag-1 0, D2 PAM-1 4, D2 PAM-2 0, D2 antag 32* and D2 ag-2 7.
`COc1ccccc1N1CCN(C(CNC(=O)C(=O)NCCc2ccccc2)c2cccnc2)CC1` (stereo not given) gave D2 ag-1 -1 and D2 PAM-1 5.
c1cnc2c(C3NCCc4c3[nH]c3ccccc43)cccc2c1 (stereo not given) was read as D2 ag-1 0, D2 PAM-1 -21, D2 PAM-2 -95, D2 antag 36* and D2 ag-2 -9.
`O=C(COC(=O)/C=C/c1cccc([N+](=O)[O-])c1)Nc1ccc(Cl)cn1` gave D2 ag-1 0, D2 PAM-1 13, D2 PAM-2 -3, D2 antag 39* and D2 ag-2 -2.
CNc1nc(NC)nc(NNC(=O)c2ccccc2)n1 was read as D2 PAM-2 -10 and D2 ag-2 0.

Screening data as filed in PubChem BioAssay.
